{"source": "PubChem BioAssay (NCI)", "note": "Compounds without any hit were thinned out: in the full panel of roughly 83,000, 20% have a hit.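 Method: cells in 96-well plates; compound added at one concentration; 48 h incubation; percent growth measured; values under 10 scored active.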 Values without a mark were called inactive. Activity calls are given as the source filed them."}
{"system": "HL-60(TB) leukemia", "assay": "NCI-60 one-dose screen, 48 h (100 = growth as untreated, 0 = no growth, -100 = all killed)", "settings": "10 µM unless noted"}
{"smiles": "CC(C)(C)OC(=O)N1CCC(O)[C@@H](O[Si](c2ccccc2)(c2ccccc2)C(C)(C)C)[C@H]1/C=C/c1ccccc1", "note": "(some centres not stated)", "growth": "55.9%"}
{"smiles": "C/C(=C\\c1cc(Cl)ccc1OCC(=O)O)[N+](=O)[O-]", "growth": "52.5%"}
{"smiles": "COc1c(C(=O)Nc2ccc(C)c(Br)c2)ccc2ccccc12", "growth": "91.2%"}
{"smiles": "Cc1ccc2c(c1)C(=O)/C(=C/c1ncc([N+](=O)[O-])n1C)O2", "growth": "-13% (active)"}
{"smiles": "COc1cc(-c2cc(/C=C3\\C(=O)Nc4ccc(Cl)cc43)[nH]n2)cc(OC)c1OC", "growth": "-26% (active)"}
{"smiles": "CNc1ccccc1C(N)=O", "growth": "114%"}
{"smiles": "O=C(c1ccc(O)cc1)c1ccc(O)cc1", "growth": "117%"}
{"smiles": "NC(=O)SCC(=O)NNc1ccccc1", "growth": "101%"}
{"smiles": "C[n+]1cc2cc(C(N)=O)[nH]c3c(=N)c(Cl)c(N)c1c23", "growth": "78.8%"}
{"smiles": "COC(=O)c1c(-c2ccccc2)csc1NC(=O)c1c(-c2ccccc2)noc1C", "growth": "28.3%"}
{"smiles": "CC(C)CCSc1nc(-c2ccc(F)cc2)c(C#N)c(N2CCCCC2)n1", "growth": "73.1%"}
{"smiles": "C=C1C(=O)O[C@H]2[C@H]1CC/C(COC(=O)c1c[nH]c3ccccc13)=C\\CC[C@@]1(C)O[C@@H]21", "growth": "-25.9% (active)"}
{"smiles": "COc1ccc(C(=O)Nc2ccc3nc(N4CCCCC4)cc(C)c3c2)cc1OC", "growth": "60.3%"}
{"smiles": "CC1(C)CC(=O)c2c(nn(-c3ccc(Br)cc3)c2-c2cn(-c3ccccc3)nc2-c2cccnc2)C1", "growth": "92.1%"}
{"smiles": "CN(C)c1ccc(/C=C/C(=O)c2ccc(NC(N)=O)cc2)cc1", "growth": "87.3%"}
{"smiles": "O=C(Cn1cc(COc2ncnc3c2cnn3-c2ccccc2)nn1)Nc1ccccn1", "growth": "105%"}
{"smiles": "COc1cc2nc(Cl)nc(Nc3cccc(C(=O)/C=C/c4ccc(Cl)cc4)c3)c2cc1OC", "growth": "51.7%"}
{"smiles": "CC(=O)c1cc2c(N)c(C(=O)Nc3cccc4ccccc34)sc2nc1C", "growth": "-10.7% (active)"}
{"smiles": "C[N+](C)(C)CCCCCCCCCC[N+](C)(C)C", "growth": "96.5%"}
{"smiles": "CN1C(=O)C(C(=O)/C=C/c2ccccc2C(=O)O)C(=O)N(C)C1=O", "growth": "97.4%"}
{"smiles": "S=C(SSC(=S)N1CCOCC1)N1CCOCC1", "growth": "98%"}
{"smiles": "CN[C@@H](C)C(=O)N[C@H]1CCS[C@H]2CC(C)(C)[C@@H](C(=O)N[C@H]3c4ccccc4C[C@H]3OCC#CC#CCO[C@@H]3Cc4ccccc4[C@@H]3NC(=O)[C@H]3N4C(=O)[C@@H](NC(=O)[C@H](C)NC)CCS[C@H]4CC3(C)C)N2C1=O", "growth": "-47.4% (active)"}
